Compound activity: PubChem, National Center for Advancing Translational Sciences (NCATS)
An excerpt weighted towards active compounds, which were near 2.9% of everything screened.
TRPML1 ag = activates the human TRPML1 channel. TRPML1-expressing cells, Ca2+ dye fluorescence, FDSS. Q9GZU1. activation, % (concentration not given with the values). 410,000 compounds, 0.12% hits; in the data active = activation above about 50%; inconclusive = mostly about 30% to 49%; also: 0% is about no effect
Target sequence (Q9GZU1 whole entry, looked up): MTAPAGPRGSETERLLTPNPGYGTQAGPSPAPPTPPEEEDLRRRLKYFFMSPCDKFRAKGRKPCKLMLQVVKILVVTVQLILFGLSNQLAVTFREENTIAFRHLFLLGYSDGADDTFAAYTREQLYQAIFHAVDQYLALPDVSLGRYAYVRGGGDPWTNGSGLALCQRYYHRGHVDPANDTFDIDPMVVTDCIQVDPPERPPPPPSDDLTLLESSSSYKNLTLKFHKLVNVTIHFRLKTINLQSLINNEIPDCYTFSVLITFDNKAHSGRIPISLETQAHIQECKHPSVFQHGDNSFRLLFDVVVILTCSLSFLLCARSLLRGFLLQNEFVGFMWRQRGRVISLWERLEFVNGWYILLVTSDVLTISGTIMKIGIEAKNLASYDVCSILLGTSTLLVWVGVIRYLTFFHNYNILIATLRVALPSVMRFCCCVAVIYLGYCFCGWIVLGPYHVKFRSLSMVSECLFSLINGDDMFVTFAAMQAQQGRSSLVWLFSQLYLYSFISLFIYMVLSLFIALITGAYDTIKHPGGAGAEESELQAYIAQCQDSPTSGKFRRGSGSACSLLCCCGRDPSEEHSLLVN
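Tet-induced TRPML1-DL cells, 1,500 per well, cultured overnight, were loaded with a no-wash Ca2+ dye for 45–90 min. Calcium fluorescence was recorded on the FDSS for 110 s after compound addition, before the EC80 agonist (4 uM 54-4) was added.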
DRD3 antagonist = D3 dopamine receptor (human) antagonism; P35462; D3R cells, DiscoveRx beta-arrestin luminescence, antagonist mode; hits give low values; max response, negative = inhibition, %; 360,000 compounds, 2.5% hits; AID 652054; in the data active = max response below about -50%; inconclusive = no clear call, values can overlap the other calls; also: % is scaled to controls: 0 for no effect and ±100 for the full control effect
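Cells expressing the human receptor were seeded at 1500 cells/well, incubated overnight at 37 degrees C in 5% CO2, then exposed to library compounds with dopamine controls for 90 minutes at 37 degrees C before luminescent detection.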
TRPML1 blocker = blocks the human TRPML1 channel | Q9GZU1 | TRPML1-inducible cells, Ca2+ dye fluorescence, FDSS; hits give low values; inhibition of EC80 agonist-evoked calcium signal | activity change, negative = inhibition, % (concentration not given with the values) | 390,000 compounds, 0.02% hits | AID 624415; in the data active = activity change below about -50%; inconclusive = between about -30% and that limit;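 also: stimulus is agonist 54-4 at its EC80 concentration; % is scaled to controls: 0 for no effect and ±100 for the full control effect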
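Calcium fluorescence in TRPML1-DL cells induced overnight with Tet: a 110 s read after compound pin addition, then a 110 s antagonist read after challenge with 54-4 at 4 uM final (EC80).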
DRD3 agonist = activates the human D3 dopamine receptor; D3R DiscoveRx beta-arrestin cells, luminescence, 90 min; P35462; 410,000 compounds, 0.58% hits; max activation, %; AID 652048; in the data active = max activation above about 30%; also: 0% is about no effect
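Agonist-mode cell screen: cells plated at 1500/well and incubated overnight at 37 °C, then exposed to library compounds for 90 min at 37 °C. Detection reagent was added for 30–60 min at room temperature, and luminescence was read.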
An asterisk follows results filed as active; ? = inconclusive; . = no result given.

SMILES	TRPML1 ag	DRD3 antagonist	TRPML1 blocker	DRD3 agonist
Cc1ccc(NC(=O)CSc2ncc3c(n2)-c2ccccc2N(C)S3(=O)=O)c(Cl)c1	1.3	.	-0.7	-8.5
O=C1C2CCCCN2C(=O)N1CCN1CCN(c2ccc(F)cc2)CC1 (stereo not given)	0.1	14.7	-4.1	-13.6
COc1cccc(/C=N/Nc2nc(Nc3ccccc3)nc(-n3nc(C)cc3C)n2)c1O	1.3	-140.6*	-52.4*	-45.5
COc1ccc(CN2CC[C@H]3C=CC[C@@H](C(=O)NC4CCCCC4)[C@H]3C2=O)cc1OC	-0.7	.	.	.
COc1cccc(-c2nnc3sc(CN4CCCCC4)cn23)c1	3.4	.	-6.4	-20.9
CCCN(CCC)c1nn2c(=O)c(C(=O)NCc3cc(Br)ccc3OC)cnc2s1	-0.3	.	17.2	-13.9
Cc1ccc(C)c(Oc2ncnc(N)c2[N+](=O)[O-])c1	-0.9	2.4	35.9	1.6
Cc1cc(C(=O)NCCc2ccccc2)ccc1[N+](=O)[O-]	-0.5	-54.7*	-3.8	-12.3
COc1ccc(C2CC(=O)Oc3c(C(CCN4CCN(c5ccccc5)CC4)c4ccc(N(C)C)cc4)c(OC)cc(OC)c32)cc1 (stereo not given)	0.7	-84.1*	-5.2	-47.1
CCN(CC)c1ccc2cc(C(=O)c3cccs3)c(=O)oc2c1	84.3*	7.8	.	-3.8
O=c1[nH]c2cc([N+](=O)[O-])c(NCCO)c([N+](=O)[O-])c2[nH]1	-0.6	-59.4*	10.9	-18.2
CC(C)NC(=O)COc1coc(CN2CCN(c3ccccc3)CC2)cc1=O	0.6	-61.7*	20.4	0.7
COc1ccc(OCC(O)CN2CCN(Cc3ccc4c(c3)OCO4)CC2)cc1 (stereo not given)	-0.3	-0.2	-1.1	-5.5
COc1ccc(C2c3sc(=O)[nH]c3SC3C(=O)N(c4ccccc4)C(=O)C32)cc1 (stereo not given)	0.7	-26.3	10.5	-7.0
COc1ccccc1N1CCN(C(=O)c2ccc(Nc3nc4ccccc4n4nnnc34)cc2)CC1	-0.4	.	-18.7	-4.6
COC(=O)c1ccc(NC(=O)CC2C(=O)N(c3cccc(OC)c3)C(=O)N2Cc2ccco2)cc1 (stereo not given)	-0.4	.	10.1	5.8
O=[N+]([O-])c1cnc(Sc2ccncn2)c([N+](=O)[O-])c1	0.2	0.0	72.4	-10.0
Cc1ccc(C(=O)NCCN2C3=NC[C@H](Cc4ccc(O)cc4)N3C[C@H]2Cc2ccc(O)cc2)cc1Br	1.1	?	-14.7	-52.8
CCOc1cc(/C=C2\N=C(SCC)SC2=O)cc([N+](=O)[O-])c1OC(C)=O	-1.2	-96.6*	-5.3	-7.7
Cc1cc(=O)oc2cc(OCCSCCN3CCCCC3)ccc12	0.1	-65.5*	-3.8	-12.3
Cc1ccc2oc3c(c(=O)c2c1)C(c1cccc(Br)c1)N(Cc1ccco1)C3=O (stereo not given)	-0.5	-56.0*	-0.9	4.3
CCN(CC)C(=S)SCC(=O)Nc1nc(-c2ccccc2)c(-c2ccccc2)o1	1.1	-10.0	-8.9	-7.1
O=C1C2CCCN2C(=O)N1CCCCN1CCN(c2ccc(F)cc2)CC1 (stereo not given)	-0.5	-75.3*	4.5	-9.2
CCCCN(Cc1ccccc1)C1CCN(Cc2ccccc2)CC1	-0.6	-76.2*	10.4	-23.1
CN1CCN(S(=O)C23CC4CC(CC(C4)C2)C3)CC1 (stereo not given)	0.2	-88.5*	-21.1	-15.7
SMILES	TRPML1 ag	DRD3 antagonist	TRPML1 blocker	DRD3 agonist
CC1CCN(C(=O)c2[nH]c(C(F)(F)F)nc2-c2ccccc2)CC1	-0.6	-68.8*	-10.6	8.3
Cc1ccc(NC(=O)c2cnc(N3CCN(c4ccccn4)CC3)c3ccccc23)c(Br)c1	-0.7	88.9	0.0	43.6*
CC(=O)C1=C(c2ccc(Br)cc2)C(=O)c2ccccc2C1=O	-0.5	-87.1*	22.4	-12.6
CC(=O)c1cccc(NC(=O)CSCc2ccc(Br)cc2)c1	0.3	0.0	2.9	-26.1
COc1cc2c(cc1NC(=O)c1cc(-c3cccnc3)nc3ccc(C)cc13)oc1ccccc12	-0.1	15.8	-3.7	56.1*
CC(=O)Nc1ccc(NC(=O)c2ccc(CN3CCc4ccccc4C3)cc2)cc1	-0.9	-54.6*	-5.7	-13.1
COc1cccc(C(=O)CSc2nnnn2C)c1	-0.2	-63.8*	-1.1	0.1
CCOC(=O)Cn1c(-c2cccnc2)nc(-c2ccccc2)c1-c1ccccc1	-0.1	16.5	12.7	9.0
Cc1cccc(-c2nc3c4ccccc4nc(NCc4ccc(Cl)cc4)n3n2)c1	2.0	.	17.4	-16.7
COc1cc(OC)c(N(C)C(=O)c2nn(C)c3c2CSc2ccccc2-3)cc1Cl	-0.4	.	-1.8	-0.8
Cc1cccnc1Nc1nc(-c2ccccc2)cs1	2.0	29.2	-13.7	-1.4
N[C@H](C(=O)O)[C@@H](O)c1ccc(O)c(O)c1	.	.	.	5.4
Cc1ccccc1Nc1nnc(SCc2cc(=O)n3ccsc3n2)s1	0.9	4.3	3.9	46.3*
COc1ccccc1N=c1scc(-c2ccc3c(c2)NC(=O)CO3)n1CC1CCCO1 (stereo not given)	1.5	-75.0*	2.1	-12.9
COC(=O)[C@H](Cc1ccccc1)NS(=O)(=O)N[C@@H](Cc1ccccc1)C(=O)OC	-0.2	4.5	-16.9	-0.1
CCOC(=O)c1c(C2COc3ccccc3O2)csc1N (stereo not given)	-0.1	1.1	-6.9	-0.5
O=C(NCCc1c[nH]c2ccccc12)C(=O)NCC(c1ccco1)N1CCN(c2ccccc2)CC1 (stereo not given)	0.0	11.9	5.1	41.1*
CCOc1ccc(OCC(=O)NCCS(=O)(=O)N2CCN(c3ccccc3F)CC2)cc1	4.0	.	-12.0	7.2
O=C(Oc1ccc2c(c1)OCO2)c1cccs1	-1.0	116.4	-50.1*	1.3
CCN1CCN(CCCOc2ccc(Cl)cc2Br)CC1	0.2	?	9.2	-10.7
CC1=NN(c2nc(-c3ccc(C)cc3)cs2)C(=O)C1N=Nc1ccccc1O (stereo not given)	2.5	-64.5*	-4.9	-12.7
CCOC(=O)N1CCc2c(sc3c2c(=O)n(Cc2ccccc2)c(=O)n3CC(=O)Nc2ccc(F)cc2)C1	1.0	.	-9.8	-3.6
CNC(=S)Nc1ccc(N2CCN(c3ccc(C(F)(F)F)cn3)CC2)nc1	1.4	-51.9*	-13.9	-23.3
Cc1ccc(C)c(C2C(=O)c3ccccc3C2=O)c1	0.6	-18.0	23.0	-3.8
CCOc1ccccc1NC(=O)Cn1cc(C(=O)c2ccc(Cl)cc2)c(=O)c2ccc(C)nc21	-0.5	.	-5.3	-4.0
SMILES	TRPML1 ag	DRD3 antagonist	TRPML1 blocker	DRD3 agonist
CC(C)N1C/C(=C/c2cccnc2)C(=O)/C(=C/c2cccnc2)C1	-0.6	?	-9.9	6.9
COc1ccc(N2CCN(c3nc4ccc(C)cc4n4nnnc34)CC2)cc1	0.8	.	4.4	73.3*
COC(=O)c1cccc(NC(=O)CN2CCN(Cc3ccccc3)CC2)c1	-1.0	-50.5*	-3.8	-10.1
O=C(CNCC1CCCO1)Nc1ccc(N2CCCCCC2)cc1 (stereo not given)	-0.6	-21.3	14.9	-10.4
S=C(NN=C1CCCCCC1)Nc1ccc(Cl)cc1	0.4	-13.3	16.8	1.4
COCCNC(=O)c1c(C)cc(C)cc1C	0.1	-76.9*	-12.8	0.1
